TDP1 block – TDP1 (human) enzyme inhibition | Q9NUW8 | AID 485290 | Potency, µM (doses to about 130 µM), without a hit: at the top dose activity change, negative = inhibition, actives largely listed as inhibitors | actives 0.28% (n = 350,000) | recombinant TDP1, AlphaScreen DNA substrate cleavage; also: nearly all actives have a fitted effect of over 40% in size
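Enzyme-compound mixtures sat 15 min at room temperature, followed by a 5 min reaction with 15 nM final substrate and 10 min with AlphaScreen beads. Recombinant human Tdp1 was used at 1 nM final.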
BLM inh-1 – inhibitors of human Bloom syndrome helicase BLM; P54132; recombinant BLM DNA unwinding, fluorescence dequenching; Potency, µM (series often up to 56.1 µM), for the others: top-dose activity change, negative = inhibition, hits mostly inhibitors; actives 0.2% (n = 350,000); AID 2528;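 also: plate controls were vehicle for no effect and no enzyme for full effect; nearly all actives have a fitted effect of over 35% in size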
APEX1 inh – inhibitors of human APE1 endonuclease; AID 2517; P27695; actives 0.35% (n = 350,000); recombinant APE1, TAMRA/BHQ-2 abasic DNA cleavage fluorescence; Potency, µM (titrated, usually from 65.8 µM), inactives show at the highest dose activity change, negative = inhibition, most hits filed as inhibitors;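 also: plate controls were vehicle for no effect and reference inhibitor for full effect; nearly all actives have a fitted effect of over 55% in size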
Target sequence (P27695 whole entry, looked up): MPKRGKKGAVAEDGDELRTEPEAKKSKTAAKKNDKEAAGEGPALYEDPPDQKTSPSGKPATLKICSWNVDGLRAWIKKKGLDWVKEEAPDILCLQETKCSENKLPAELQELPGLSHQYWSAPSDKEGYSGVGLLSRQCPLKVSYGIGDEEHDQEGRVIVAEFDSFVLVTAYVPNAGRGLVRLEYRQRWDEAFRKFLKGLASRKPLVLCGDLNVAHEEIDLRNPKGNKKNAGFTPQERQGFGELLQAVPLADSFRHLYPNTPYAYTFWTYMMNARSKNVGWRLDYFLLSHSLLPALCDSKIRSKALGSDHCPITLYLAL
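Enzyme (0.75 nM final) and test compound are incubated 15 min at room temperature before adding 50 nM quenched THF abasic-site duplex. Cleavage dequenches TAMRA, followed at 525/598 nm over three reads one minute apart.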
GLS inh – inhibitors of human glutaminase (GLS); O94925; GLS enzymatic activity, qHTS titration; Potency, µM (series often up to 45.5 µM), without a hit: at the top dose activity change, negative = inhibition, most hits filed as inhibitors; actives 0.21% (n = 410,000); AID 624170
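Compounds were pin-transferred onto hKGA, after which L-glutamine (1 mM solution) and a detection mix of glutamate oxidase, HRP and Amplex Red were added. Initial and 30 min RT fluorescence reads were collected.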
Tb PGK inh – inhibitors of T. brucei phosphoglycerate kinase; P07378; PGK/GAPDH coupled, Kinase-Glo luminescence, 60 min; Potency, µM (highest dose often 57.5 µM), for the others: at the top dose activity change, negative = inhibition, hits mostly inhibitors; actives 0.043% (n = 380,000); AID 602233; also: nearly all actives have a fitted effect of over 60% in size
Target sequence (P07378 whole entry, looked up): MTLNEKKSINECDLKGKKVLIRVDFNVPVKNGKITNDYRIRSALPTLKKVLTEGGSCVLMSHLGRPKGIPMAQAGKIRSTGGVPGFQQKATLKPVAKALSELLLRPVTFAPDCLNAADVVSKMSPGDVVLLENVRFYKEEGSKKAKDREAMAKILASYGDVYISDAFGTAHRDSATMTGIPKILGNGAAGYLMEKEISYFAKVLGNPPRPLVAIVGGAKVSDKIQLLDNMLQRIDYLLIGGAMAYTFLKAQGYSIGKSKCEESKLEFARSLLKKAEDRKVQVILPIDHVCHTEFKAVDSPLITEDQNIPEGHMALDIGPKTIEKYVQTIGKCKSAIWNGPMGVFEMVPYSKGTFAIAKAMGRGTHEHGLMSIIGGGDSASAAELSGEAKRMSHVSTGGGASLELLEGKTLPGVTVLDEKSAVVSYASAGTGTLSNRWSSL
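Recombinant glycosomal PGK reaction used 1,3-bisphosphoglycerate generated in-well by GAPDH (100nM final) in 100mM TEA pH 7.6, 5mM MgCl2, 0.01% Tween-20. After 60 minutes at room temperature, ATP was read by Kinase-Glo Plus luminescence end-point.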
RECQ1 helicase – blocks DNA unwinding by human RECQ1; P46063; RECQ1 DNA unwinding, red fluorescence kinetic read; Potency, µM (doses to about 57.3 µM), for inactives: top-dose activity, negative = inhibition, actives largely listed as inhibitors; actives 0.54% (n = 240,000);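 also: plate controls were vehicle for no effect and no enzyme for full effect; nearly all actives have a fitted effect of over 30% in size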
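50 nM RECQ1T1 preincubated 15 min with compound in Tris pH 8.0 buffer with MgCl2, DTT, Tween-20 and 2.5 ug/ml poly(dI-dC); started with 200 nM TAMRA/BHQ-2 forked duplex and 2 mM ATP. Unwinding read as fluorescence (525/598 nm), two reads 2 h apart.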
BLM inh-2 – BLM (human) helicase inhibition, confirmation; actives 40% (n = 220); Potency, µM, without a hit: max response, negative = inhibition, most hits filed as inhibitors; shares compounds with BLM inh-1; BLM DNA unwinding, fluorescence quenching, biochemical;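 also: strand separation dequenches TAMRA so unwinding raises red fluorescence; series mostly up to about 69 µM; nearly all actives have a fitted effect of over 45% in size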
Starred values were filed as active, the others as inactive; i = inactive; ? = inconclusive; nt = not tested or not shown; ! = not confirmed by another sample; [ ] = remark or other dose. An excerpt weighted towards active compounds, which were near 0.85% of everything screened. Calls follow the shape of the dose curve; as a rule, active = well fitted curve in the direction sought with a large enough effect; inconclusive = small, poorly fitted or top-dose-only effect, or another doubt; inactive = no such curve, though single readings can be large; an effect the other way counts as inactive or inconclusive. Unless noted, % is scaled to controls: 0 for no effect and ±100 for the full control effect; potency is read from the fitted curve at half-maximal effect.

SMILES | TDP1 block | BLM inh-1 | APEX1 inh | GLS inh | Tb PGK inh | RECQ1 helicase | BLM inh-2
CCN(CC)c1ccc(/C=N/NC(=S)NCc2ccc(OC)cc2)cc1 | 5.7% | -5.2% | -5.5% | -14.1% | -1.3% | -11.9% | nt
Cc1cccc(C)c1Nc1nn2c(=O)c3cc4c(cc3nc2s1)OCO4 | 0.0% | -12.5% | nt | -2.6% | -2.5% | nt | nt
COc1ccc(OC)c(NC(=O)COC(=O)c2cc3c(s2)CCC3)c1 | 2.82µM* | 15.8µM* | 12.1% | ? | ? | ? | 18.2µM*
O=c1cc(-c2ccc(O)c(O)c2)oc2cc(O)c([C@@H]3O[C@H](CO)[C@@H](O)[C@H](O)[C@H]3O)c(O)c12 | 6.1% | 6.6% | -10.2% | ? | -1.1% | i | nt
CCCCc1nc2c(c3c1C[C@H](C)OC3)CN(S(=O)(=O)c1ccccc1C(=O)OC)CC2 | 7.7%[21 µM] | 1.3%[12.4 µM] | -1.5%[12.4 µM] | nt | nt | 4.9%[11.5 µM] | nt
NC(=O)c1ccc(NC(=O)CSC2=Nc3ccccc3C3CC=NN23)cc1 (configuration not stated) | 3.8% | -11.1% | 1.7% | -14.2% | -2.1% | -12.7% | nt
CCN(CCO)c1nc(SC)nc2c1sc1nc(-c3ccco3)c3c(c12)CCC3 | 3.9% | 10µM* | ? | 21.7% | -2.4% | -5.4% | ?
Cc1cccc(NC(=O)CSc2nnc(-c3ccco3)c(-c3ccco3)n2)c1 | 4.9% | ? | ? | 0.0% | -5.7% | -20.0% | nt
Cc1ccc(-c2nc(NC(=O)CSc3cc(C)c4ccccc4n3)ns2)cc1 | -1.1% | 6.31µM* | ? | -9.9% | 5.5% | 17.9% | 18.2µM*
COc1ccc(NC(=O)/C=C/c2cccc(F)c2)cn1 | 0.0% | 0.5% | -0.6% | 2.9% | i | -10.2% | nt
N#Cc1sc2nc(-c3ccccc3)cc(-c3ccco3)c2c1N | -8.3% | 3.98µM* | ? | -11.6% | -2.2% | ? | 4.08µM*
CCC(=O)Oc1ccc2c(c1)CC[C@@H]1[C@@H]2CC[C@]2(C)[C@@H](OC(=O)CC)CC[C@@H]12 | nt | nt | -4.2% | nt | nt | nt | nt
FC(F)(F)c1cc(Oc2ccccc2Cl)nc(-c2ccccn2)n1 | 4.0% | 4.47µM* | 2.6% | -8.9% | -2.8% | -5.3% | 4.08µM*
CCN1CCc2c(sc(N)c2C#N)C1 | 4.1% | -2.2% | 0.6% | -22.7% | -9.9% | 8.5% | nt
Cc1n[nH]c(C)c1CCCCOc1ccccc1F | nt | -4.1% | 13.1% | 16.5% | 9.5% | nt | nt
COc1cc(Cl)c(C)cc1NC(=O)CSc1ncc(S(=O)(=O)c2ccc(C(C)(C)C)cc2)c(=O)[nH]1 | ? | 15.8µM* | nt | ? | ? | nt | 22.9µM*
Cn1c(NCCO)nc2c1c(=O)n(Cc1ccc(F)cc1)c(=O)n2C | nt | 0.0% | 31.9% | 21.8% | -3.1% | nt | nt
N#Cc1c(-c2ccc3c(c2)OCO3)no[n+]1[O-] | nt | nt | 7.2% | nt | nt | nt | nt
Cc1ccc(NC2=CC(=O)c3sc(C)nc3C2=O)cc1 | 17.4% | 7.94µM* | ? | nt | nt | -2.6% | 20.4µM*
CC[C@H](C)[C@H](NC(=O)[C@H](CC(C)C)NC(=O)[C@@H](N)CO)C(=O)NCC(=O)N[C@@H](CCCCN)C(=O)N[C@H](C(=O)O)C(C)C | 10.8% | 5.4% | -3.9% | nt | nt | -11.7% | nt
CCCN1CCCC(c2cccc(S(C)(=O)=O)c2)C1 (configuration not stated) | 4.3% | 1.3% | ? | nt | nt | -1.6% | nt
COc1ccccc1CNC(=O)/C=C/c1ccc(Br)o1 | -9.8% | 10µM* | 14.2% | 1.6% | -12.7% | -8.5% | -11.0%
CCOc1ccc(-c2nc(SCC(=O)Nc3cc(F)ccc3F)n3[nH]c(=O)cc3n2)cc1 | nt | 10µM* | nt | ? | ? | nt | 11.5µM*
N#Cc1c(SCC(=O)Nc2nncs2)sc2c(O)cc(=O)[nH]c12 | nt | 11.2µM* | -91.6% | 0.0% | ? | nt | ?
COc1ccc(C(=O)Nc2nnc(SCc3cc(=O)c4cc(C)cc(C)c4[nH]3)s2)cc1 | 2.7% | 20µM* | nt | 3.3% | i | nt | 18.2µM*
SMILES | TDP1 block | BLM inh-1 | APEX1 inh | GLS inh | Tb PGK inh | RECQ1 helicase | BLM inh-2
COc1ccccc1-c1csc(N2CCC(C(N)=O)CC2)n1 | nt | nt | 7.9% | nt | nt | nt | nt
Cc1cc(=O)[nH]c2c(N=Nc3ccc(O)cc3)c(N)nn12 | 8.6% | 15.8µM* | ? | 34.3% | nt | i | ?
Cc1cccc(Nc2nn3c(=O)c4cc5c(cc4nc3s2)OCO5)c1 | nt | 11.2µM* | nt | 2.9% | -5.6% | nt | 10.2µM*
O=C(CCl)Nc1ccccc1Sc1ccc(Cl)cc1 | -5.7% | 15.8µM* | 9.2% | nt | -5.0% | i | 11.5µM*
O=C1C(Cl)=C(NCCN2CCOCC2)C(=O)c2ncccc21 | 4.9% | 5.01µM* | ? | nt | nt | ? | 5.76µM*
Cc1ccc(NCc2ccccc2O)cc1 | 7.8% | -5.4% | 11.5% | -4.4% | 5.1% | 3.5% | nt
CCOc1ccc(-c2nc(SCC(=O)Nc3ccc(C)c(C)c3)n3[nH]c(=O)cc3n2)cc1 | 0.0% | 14.1µM* | nt | ? | ? | nt | 18.2µM*
COc1cc(NCCCC(C)N)c2ncccc2c1 (configuration not stated) | 9.0% | 35.5µM*! | ? | 22.6% | i | ? | -11.9%
CCOC(=O)/C=C1\CC(C(=O)OCC)Oc2c(OC)cccc21 (configuration not stated) | 0.1%[56.1 µM] | 2.1%[75.6 µM] | -6.0% | -19.1% | -5.3% | -6.6%[81.1 µM] | 5.7%

High-throughput results as filed in PubChem BioAssay.
